Data taken from PubChem BioAssay (NCATS).
Results filed as inconclusive are left out. A call without a number means that no potency is given here. Active and inactive are the calls of the source. Calls follow the shape of the dose curve; as a rule, active = well fitted curve in the direction sought with a large enough effect; inconclusive = small, poorly fitted or top-dose-only effect, or another doubt; inactive = no such curve, though single readings can be large; an effect the other way counts as inactive or inconclusive.

Columns and labels:
[1] = qHTS to identify inhibitors of the type 1 interferon - major histocompatibility complex class I in skeletal muscle: primary screen against the NCATS Pharmaceutical Collection (AID 1347407);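 also: luminescence of HiBiT knocked into endogenous HLA-B as interferon-induced MHC class I level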
How it was run: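 Luminescence from HiBiT-tagged endogenous HLA-B*08:01 served as the read-out of IFN-beta-induced MHC class I in CRISPR-engineered C25cl48 myoblasts. Cells received 4 ng/ml IFN-beta plus compound (high final 46 uM, […]) for 24 h.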

[2] = biological target: Protein phosphatase 1D (Homo sapiens) (UniProt O15297); experiment: RapidFire Mass Spectrometry qHTS Assay for Modulators of WT P53-Induced Phosphatase 1 (WIP1) (AID 1347424);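 also: amount of dephosphorylated VEPPL-S-QETFS peptide product formed by WIP1; series mostly up to about 63 µM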
Sequence of Protein phosphatase 1D (Homo sapiens) (O15297 whole entry, looked up): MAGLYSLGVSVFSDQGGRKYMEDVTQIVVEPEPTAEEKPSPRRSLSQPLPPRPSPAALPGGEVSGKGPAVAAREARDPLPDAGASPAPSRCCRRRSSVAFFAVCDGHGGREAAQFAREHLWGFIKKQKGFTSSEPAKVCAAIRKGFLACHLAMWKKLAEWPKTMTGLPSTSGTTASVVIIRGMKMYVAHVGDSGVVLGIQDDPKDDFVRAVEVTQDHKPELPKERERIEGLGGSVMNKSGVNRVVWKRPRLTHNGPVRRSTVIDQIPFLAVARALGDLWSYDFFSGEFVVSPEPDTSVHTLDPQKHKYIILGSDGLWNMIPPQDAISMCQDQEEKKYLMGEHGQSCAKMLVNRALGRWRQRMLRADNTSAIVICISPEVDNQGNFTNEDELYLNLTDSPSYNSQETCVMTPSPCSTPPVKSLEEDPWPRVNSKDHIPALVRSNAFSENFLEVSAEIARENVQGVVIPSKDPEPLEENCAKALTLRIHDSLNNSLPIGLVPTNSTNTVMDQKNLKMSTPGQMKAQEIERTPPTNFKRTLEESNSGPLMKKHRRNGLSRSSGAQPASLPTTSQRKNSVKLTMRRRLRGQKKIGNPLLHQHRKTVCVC
How it was run: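 10 nM WIP1 preincubated with compounds 1 hr at room temperature in pH 7.5 Tris buffer with 30 mM MgCl2, 1 mM TCEP; 2 uM VEPPL-pS-QETFS phosphopeptide for 5 min, formic acid quench; dephosphorylated product quantified by RapidFire MS against labelled standard.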

[3] = biological target: Protein phosphatase 1D (Homo sapiens) (UniProt O15297); experiment: Rhodamine-PBP qHTS Assay for Modulators of WT P53-Induced Phosphatase 1 (WIP1) (AID 1347425)
How it was run: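 WIP1 (5 nM final) was preincubated with compound for 1 hour at room temperature. It then dephosphorylated 10 uM VEPPL-pS-QETFS peptide in Tris-HCl pH 7.5 with 30 mM MgCl2. Released Pi was detected by 10 uM Rh-PBP fluorescence (ex 525/em 598 nm) read at 1-min intervals for 11 min, as delta f1 - f0.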

Compound	Potency [1]	Potency [2]	outcome [3]
C[C@H]1C[C@H](O)c2ccsc2S1(=O)=O	inactive	inactive	inactive
CCS(=O)(=O)c1ccc(OC)c(C(=O)OC)c1	inactive	inactive	inactive
CCO[C@H](Cc1ccc(OCCc2ccc(OS(C)(=O)=O)cc2)cc1)C(=O)O	inactive	inactive	inactive
CC(C)NC(=O)c1ccc(C=O)cc1	inactive	inactive	inactive
O=C(O)c1cn(C2CC2)c2cc(Cl)c(F)cc2c1=O	inactive	inactive	inactive
C[N+]1(C)CCC(OC(=O)C(O)(c2ccccc2)C2CCCC2)C1 (stereo not given)	inactive	inactive	inactive
CN1N=C(C(N)=O)CCC1=O	inactive	inactive	inactive
CC(=O)O[C@@H]1CC2C3CCc4cc(OC(=O)c5ccccc5)ccc4C3CCC2(C)[C@H]1OC(C)=O (stereo not given in full)	inactive	inactive	inactive
COC(=O)c1cc(Cl)ccc1OC	inactive	inactive	inactive
CCN(CC)CC(=O)Oc1ccc(NC(C)=O)cc1	inactive	inactive	inactive
CCN(CC)CCN	inactive	inactive	inactive
C[C@@H](C1=C(CCN(C)C)Cc2ccccc21)c1ccccn1	inactive	inactive	inactive
CN(C)CCOC1=Cc2ccccc2Sc2ccc(Cl)cc21	inactive	inactive	inactive
CO[C@]1(NC(=O)CSC(F)F)C(=O)N2C(C(=O)O)=C(CSc3nnnn3CCO)CO[C@H]21	inactive	inactive	inactive
CCOC(=O)NNc1ccc(N(CC)CC(C)O)nn1 (stereo not given)	inactive	inactive	inactive
CCN1CCN(C(=O)N[C@@H](C(=O)N[C@@H]2C(=O)N3[C@@H]2SC(C)(C)[C@H]3C(=O)O)c2ccccc2)C(=O)C1=O	inactive	inactive	inactive
CN(C)CCOC(c1ccccc1)c1ccc(Br)cc1 (stereo not given)	inactive	inactive	inactive
CCCC(=O)Nc1ccc(O)c(C(C)=O)c1	inactive	inactive	inactive
Cc1ccc(-c2ccccc2C#N)cc1	inactive	inactive	inactive
COc1cc2c(cc1OC)CN(C(=O)[C@H](C)N[C@@H](CCc1ccccc1)C(=O)O)[C@H](C(=O)O)C2	inactive	inactive	inactive
CN1C(=O)CC(C)(c2ccccc2)C1=O (stereo not given)	inactive	inactive	inactive

Compound	Potency [1]	Potency [2]	outcome [3]
O=C1CC(c2ccc(Cl)cc2)CC(=O)N1	inactive	inactive	inactive
Nc1ncnc2c1ncn2Cc1c(F)cccc1Cl	inactive	inactive	inactive
CCOC(=O)C(=O)c1csc(NC=O)n1	inactive	inactive	inactive
CO[C@@H]1[C@@H](OC)[C@H](C)[C@@](O)(CC(=O)O)O[C@H]1[C@H](C)[C@H]1O[C@@]2(CC[C@@](C)([C@H]3CC[C@@](C)([C@@H]4O[C@@H]([C@H]5O[C@](C)(O)[C@H](C)C[C@@H]5C)C[C@@H]4OC4C[C@H](OC)[C@@H](OC)[C@H](C)O4)O3)O2)C[C@H](O)[C@H]1C (stereo not given in full)	inactive	inactive	inactive
COc1cc(OC)nc(O[C@H](C(=O)O)C(OC)(c2ccccc2)c2ccccc2)n1	inactive	inactive	inactive
Nc1ccc([N+](=O)[O-])c(C(F)(F)F)c1	inactive	inactive	inactive
Cc1ccccc1N1CCN(CCc2nnc3n2CCCC3)CC1	inactive	inactive	inactive
Brc1ccccc1-c1ccccc1	inactive	inactive	inactive
CCOC(=O)c1ccc(NC(=O)CN2CCCCC2)cc1	inactive	inactive	inactive
CCOC(=O)CN1CCCC1=O	inactive	inactive	inactive
COC(=O)c1cc(Cl)ccc1NS(=O)(=O)C(F)(F)F	inactive	inactive	inactive
OC1(c2ccccc2)CCNCC1	inactive	inactive	inactive
O=C(O)CCCC[C@@H]1SC[C@@H]2NC(=O)N[C@@H]21	inactive	inactive	inactive
OC(CCCN1CCCCC1)(c1ccccc1)c1ccccc1	inactive	inactive	inactive
C[N+](C)(CCOc1ccccc1)Cc1cccs1	inactive	inactive	inactive
CC1(C)OC(=O)Nc2ccc(Br)cc21	inactive	inactive	inactive
Cc1ccc(CCn2c3c(c4cc(Cl)ccc42)CN(C)CC3)cn1	inactive	inactive	inactive
Cc1onc(-c2c(Cl)cccc2Cl)c1C(=O)Cl	inactive	inactive	inactive
O=C(OCCN1CCOCC1)c1cccnc1Nc1cccc(C(F)(F)F)c1	inactive	inactive	inactive
O=S(=O)(O)c1ccc2nc(-c3ccccc3)[nH]c2c1	inactive	inactive	inactive
NS(=O)(=O)c1cc2c(cc1Cl)CN(C1CCCCC1)C2=O	inactive	–	inactive
